Data on 93 molecules can be found in PubChem BioAssay AID1063 (University of Pittsburgh Molecular Library Screening Center, 2008).

SMILES strings stand for the structures. The whole screen tested about 200,000 compounds, of which about 18,000 (9%) were called active. This is one part of a sample in which actives are shown more often than they occur. Unmarked numbers belong to inactive results. Rule as the data show it: active = inhibition above about 50%; inactive = the rest.

A short description of the assay: antileishmanial activity against promastigotes – primary screen (AID 1063).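 Also: promastigotes grown with compound for 44 hours at 28 °C.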 The following applies: Leishmania major promastigotes, resazurin fluorescence viability; at 10 µM; hits give high values. (In general: Resazurin is reduced to fluorescent resorufin, in cell work by metabolically active cells.)
Regarding `CC1=NN(c2ccccc2)C(=O)C1C(=O)c1ccc([N+](=O)[O-])cc1` (stereo not drawn), the inhibition was -7.88%.

Consider `Cc1ccc2nc(-c3ccc(SCC(=O)Nc4cc(C)on4)nc3)[nH]c2c1`, for which the inhibition was 64.8% (active).

`CC(=O)Nc1ccc(NC(=O)COc2ncnc3ccccc23)cc1`: the inhibition is -2.61%.

For `CCOC(=O)CSc1nc2c(c(=O)n(C)c(=O)n2C)n1Cc1ccccc1F`, the inhibition was -9.26%.

Regarding `CC(C)C(NC(=O)c1ccc(Cl)cc1)C(=O)O` (stereo not drawn), the inhibition was 27.4%.

Take `COc1ccc(OC)c(NC(=O)CN(Cc2ccc(Cl)cc2)S(C)(=O)=O)c1`: the inhibition was 90.1% (active).

On to `Cc1cc(OCCCN2CCN(Cc3ccccc3)CC2)ccc1[N+](=O)[O-]`, for which the inhibition was 94.3% (active).

On to `COc1ccccc1N1CCN(CC(=O)NCCc2ccc(S(N)(=O)=O)cc2)CC1`, for which the inhibition was -5.9%.

Regarding `Clc1ccc(-n2nnnc2-c2cnc(-c3ccccn3)nc2-c2cccs2)cc1`, the inhibition is 61.2% (active).

For `Cc1ccc2cc(C#N)c(NCCNC(=S)NCCCN3CCOCC3)nc2c1`, the inhibition was 1.99%.

Regarding `Cc1ccc(C(=O)OCC(=O)NCc2ccc3c(c2)OCO3)s1`, the inhibition is -5.96%.

Turning to `CC(C)CCN1CCN(Cc2cn[nH]c2C2CCCCC2)CC1CCO` (stereo not drawn), the inhibition was 24.3%.

In the case of `Nc1c(C(=O)O)cnn1-c1ccccc1`, the inhibition was -2.24%.

On to `CCOC(=O)c1ccc(NC(=S)N2CCCC2)cc1`, for which the inhibition is 1.46%.

For `O=C(NNS(=O)(=O)c1ccc(F)cc1)c1cnccn1`, the inhibition is -7.62%.

Regarding `O=C(NCc1ccccc1)C1=C[C@@H](C2CCCCC2)C[C@@H](OCc2ccc(CO)cc2)O1`, the inhibition is 50.2% (active).

As to `Cc1cccc(NC(=O)N(Cc2cc3cc(C)cc(C)c3[nH]c2=O)CC2COCCO2)c1` (stereo not drawn), the inhibition is 37.5%.

Take `Cc1cccc(S(=O)(=O)CC(=O)Nc2nc(-c3ccccc3)cs2)c1`: the inhibition was 98.6% (active).

For the molecule `O=C(NC(=S)Nc1cccc(-c2ccc(CO)o2)c1)c1cccs1`, the inhibition is -1.96%.

As for `CCC(CC)NC(=O)CSc1nnc(-c2c[nH]c3ccccc23)o1`, the inhibition is 6.71%.

On to `CN(C)/C=C(/C(=O)c1ccc(F)cc1)S(=O)(=O)c1ccc(F)cc1`, for which the inhibition was -1.08%.

Consider `CCN1CN(Cc2ccccc2)CNC1=S`, for which the inhibition is -5.52%.

On to `Cc1cccc(-n2c(C)cc(/C=N/NC(N)=S)c2C)c1`, for which the inhibition was 79.6% (active).

Consider `Cc1cccc(NC(=S)NCCN(C2CCCCC2)C2CCCC2)c1`, for which the inhibition was 37.4%.

Regarding `CCC(=O)OCCNc1nc(-c2ccccc2)nc2ccccc12`, the inhibition is 88.4% (active).

Take `O=C(/C=C/c1ccccc1[N+](=O)[O-])NCC1CCCO1` (stereo not drawn): the inhibition was 64.4% (active).

On to `CC(C)(C)c1ccc(/C=C/C(=O)NC2CCS(=O)(=O)C2)cc1` (stereo not drawn), for which the inhibition was 0.12%.

With `CC(N=Cc1nc(-c2ccccc2)oc1O)c1ccccc1` (stereo not drawn), the inhibition was -1.28%.

As for `Cc1c(CN2CCCC(C(=O)c3cccc(Cl)c3)C2)c(=O)n(-c2ccccc2)n1C` (stereo not drawn), the inhibition is 16.8%.

`CC(O)CN(Cc1ccc(Cl)cc1)CC(C)O` (stereo not drawn): the inhibition was -7.47%.

Regarding `Cc1nnc(-c2ccc(Oc3ccc(C)c(C)c3)c([N+](=O)[O-])c2)o1`, the inhibition is 64.6% (active).

As for `COc1cc(NS(=O)(=O)c2ccc(NC(=O)c3ccc(S(=O)(=O)N4CCCCC4)cc3)cc2)ncn1`, the inhibition was -2.97%.

For `CCOC(=O)N1CCN(C(=O)CSc2nc(C)nc3c2c(=O)n(C)c(=O)n3C)CC1`, the inhibition is 8.12%.

Consider `OCCC1CN(Cc2ccc3nsnc3c2)CCN1C1CCCCC1` (stereo not drawn), for which the inhibition was 13.5%.

In the case of `COCCCNCCOCCOc1ccc(Cl)cc1Br`, the inhibition is 91.2% (active).

As to `O=C1N=C(N2CCOCC2)S/C1=C\C=C/c1ccccc1`, the inhibition was 7.77%.

On to `O=C(O)CCCCCNc1ncnc2ccc(Br)cc12`, for which the inhibition was -1.72%.

On to `c1ccc(-c2cc(-c3nnc4sc(-c5ccccn5)nn34)[nH]n2)cc1`, for which the inhibition is 84.6% (active).

As for `CC(=O)c1c(C)[nH]c(C(=O)Nc2cc(S(=O)(=O)N(C)C)ccc2C)c1C`, the inhibition is -6.9%.

For the molecule `CN1CCN(/N=C/c2ccc(-c3ccc([N+](=O)[O-])cc3)o2)CC1`, the inhibition is -3.39%.

For the molecule `COc1ccc(CCNC(=O)COC(=O)C2CCCCC2)cc1`, the inhibition is -2.53%.

Regarding `Cc1ccc(NC(=S)NC(=O)c2ccc(-c3ccccc3)cc2)c(C)c1`, the inhibition was -4.31%.

`CCC(C)NC(=O)CCCc1ccccc1` (stereo not drawn): the inhibition is 13.2%.

`CCn1c(NC(=O)c2ccccc2)c(-c2cccs2)c(=O)c2ccccc21`: the inhibition is 0.95%.

In the case of `O=[N+]([O-])c1ccccc1NCc1ccc(Cl)cc1`, the inhibition is -7.18%.

As to `CCOC(=O)N1CCN(Cc2nc(Cc3cccc(C(F)(F)F)c3)no2)CC1`, the inhibition was 4.8%.

As to `FC(F)Oc1ccc(NC(=S)NCc2ccco2)cc1Cl`, the inhibition is 12.2%.

As for `CC1CCCCN1CC(=O)NCc1ccc2c(c1)OCO2` (stereo not drawn), the inhibition is 4.4%.

Regarding `CC(=O)NCCc1nc2cc(NC(=O)c3ccccc3)ccc2n1C`, the inhibition was -4.08%.

Turning to `COc1ccc(C)cc1NC(=O)c1ccc(-c2ccc(C(C)=O)cc2)o1`, the inhibition is -4.3%.

Consider `CN1C(=O)/C(=C/c2ccc(C(=O)NC3CCCC3)cc2)Oc2ccccc21`, for which the inhibition was -4.09%.

As to `O=C1CN(C(=O)COC(=O)c2cnc(Cl)c(Cl)c2)c2ccccc2N1`, the inhibition is -5.42%.

For `CCN(CC(=O)NC1CCS(=O)(=O)C1)S(=O)(=O)c1ccccc1` (stereo not drawn), the inhibition is 47.9%.

With `COC(=O)c1ccccc1NC(=O)CN(Cc1ccc(Cl)cc1)S(C)(=O)=O`, the inhibition was 36.9%.

`COc1cccc(NC(=O)CN(C)CC(=O)Nc2ccc3c(c2)CCC3)c1`: the inhibition is 2.96%.

`Cc1cc(C)c2[nH]c(=O)c(C(c3nnnn3Cc3ccc4c(c3)OCO4)N3CCCC3)cc2c1` (stereo not drawn): the inhibition is 27.4%.

On to `CCn1cc(CNC(=O)c2cc([N+](=O)[O-])c(C)c([N+](=O)[O-])c2)cn1`, for which the inhibition is 18.8%.

As to `Fc1ccccc1/C=C1\CCCC2=C1Nc1ncnn1C2c1ccccc1F` (stereo not drawn), the inhibition is 98.9% (active).

Consider `COc1ccc(CCNc2nc(-c3cccc(NC(C)=O)c3)cs2)cc1OC`, for which the inhibition was 3.47%.

Turning to `CN(C)c1ccnc(Nc2ccc(F)cc2)c1C#N`, the inhibition was -2.28%.

On to `Cc1nc(NCCN)c(C#N)c2c1COC(C)(C)C2`, for which the inhibition was -6.15%.

As to `Cc1ccc(NC(=S)N(CCN2CCCCC2)Cc2ccco2)cc1C`, the inhibition is 13.2%.

On to `CCNC(=O)CC1C(=O)N(c2ccc(OC)cc2)C(=S)N1CCc1ccncc1` (stereo not drawn), for which the inhibition was -4.31%.

Take `CC(C)(C)[C@H]1C=C(C(=O)NCc2ccccc2)O[C@@H](OCc2ccc(CO)cc2)C1`: the inhibition is 20.8%.

Take `c1ccc2c(c1)OCCOCCOCCO2`: the inhibition is -1.98%.

With `COC(=O)c1sccc1NC(=O)c1cc(OC)c(OC)c(OC)c1`, the inhibition was 8.27%.

For `COc1cc2[nH]c(=O)n(Cc3ccc(C(=O)NC4CCN(Cc5ccccc5)CC4)cc3)c(=O)c2cc1OC`, the inhibition was -5.05%.

For `COc1ccc(C(CCN(Cc2ccc(OC)c(OC)c2)C(=O)CCl)c2ccccc2)cc1` (stereo not drawn), the inhibition is 100% (active).

`COc1ccc(NC(=O)CN2C(=O)CSC2=O)cc1`: the inhibition is -6.2%.

In the case of `COc1ccc(N(C)S(=O)(=O)c2cccc3nsnc23)cc1`, the inhibition is -1.4%.

For `COc1ccc(CCNC(=O)CSc2nc3[nH]ncc3c(=O)n2-c2cccc(C(F)(F)F)c2)cc1OC`, the inhibition was -7.3%.

For the molecule `Cc1cccc(-n2cnc(C(=O)Nc3cccnc3)c2)n1`, the inhibition was 10.3%.

For `CCN1CCN(CC(=O)Nc2sc3c(c2C#N)CCC3)CC1`, the inhibition is -1.23%.

On to `O=c1[nH]c(CN2CCN(S(=O)(=O)c3ccc4c(c3)OCCO4)CC2)nc2sc3c(c12)CCCC3`, for which the inhibition is 26.5%.

Turning to `CC(NC(=O)COC(=O)c1cc(=O)[nH]c2ccccc12)c1ccccc1` (stereo not drawn), the inhibition was -4.71%.

In the case of `COc1cc(C(=O)NCc2ccc(-n3cccc3)cc2)cc(OC)c1OC`, the inhibition was 23%.

As for `O=C(C(c1ccccc1)c1ccccc1)N1CCN(CC(O)COc2ccccc2)CC1` (stereo not drawn), the inhibition is 9.16%.

Consider `O=C(Cc1cccs1)N1CCCC(c2nc(-c3ccc(S(=O)(=O)N4CCCC4)cc3)no2)C1` (stereo not drawn), for which the inhibition was 95.1% (active).

As to `CN1CCN(C(c2cc3cc4c(cc3[nH]c2=O)OCCO4)c2nnnn2C2CCCC2)CC1` (stereo not drawn), the inhibition was -6.88%.

For `Cc1ccc(C(=O)Cn2cccn2)cc1`, the inhibition is -1.93%.

In the case of `O=C(O)CCC(=O)Nc1nc2ccc([N+](=O)[O-])cc2s1`, the inhibition is -7.18%.

On to `c1ccc2sc(NN=C3CCCC3)nc2c1`, for which the inhibition was 57% (active).

Regarding `CC(NC(=O)COC(=O)c1ccc2c(c1)OCO2)c1ccccc1` (stereo not drawn), the inhibition was -3.45%.

Turning to `CN(c1ccccc1)S(=O)(=O)c1ccc(Cl)c(C(=O)OCC(=O)N2CCOCC2)c1`, the inhibition is 1.28%.

For `Nn1c(SCC(=O)Nc2nccs2)nncc1=O`, the inhibition is -3.46%.

For the molecule `Cc1ccc(S(=O)(=O)NCCc2nnc3ccc(SCc4cccnc4)nn23)cc1`, the inhibition was -6.61%.

Take `COc1cc(OC)cc(C(=O)OCC(=O)Nc2sccc2C(N)=O)c1`: the inhibition was 18.3%.

On to `O=C(C1CCN(S(=O)(=O)c2cnc[nH]2)CC1)N1CCN(Cc2ccc3c(c2)OCO3)CC1`, for which the inhibition is -5.72%.

`Cc1ccsc1C1C(C#N)=C(N)OC2=C1C(=O)CC(C)(C)C2` (stereo not drawn): the inhibition was 9.53%.

For the molecule `COc1ccc(NS(=O)(=O)c2cc(NC(=O)CC(=O)c3ccc([N+](=O)[O-])cc3)ccc2C)cc1`, the inhibition is 68.3% (active).

`O=C(NCCCN1CCOCC1)c1cc(-c2ccc(Cl)cc2)on1`: the inhibition was 59.5% (active).

Take `Cc1cc(C(=O)NNC(=O)CCC2CCCCC2)c(C)o1`: the inhibition was -8.93%.

In the case of `CCOC(=O)CSc1nc(C)cc2c1C(=O)OC2`, the inhibition was 3.71%.

As usually defined, the inhibition is the change of the read-out against control, counted positive when it falls.
